In PubChem BioAssay (NCI) one finds growth inhibition data, which are given here for eight compounds.

This is part of a sample that, as a whole, favours compounds with a hit. Of some 79,000 tested, about 15% had one in any assay. A number with no mark means an inactive call. The source made the active and inactive calls. Rule as the data show it: active = growth inhibition above about 70%; inactive = the rest.

The test in a line: NCI Yeast Anticancer Drug Screen. Data for the mgt1 strain (AID 153). The conditions noted are these: S. cerevisiae mgt1 mutant growth inhibition, stronger effect = higher value. The procedure:
Growth inhibition of yeast strains with defined genetic alterations is measured as a screen for potential anti-cancer activity. Selected strains with alterations in DNA damage repair or cell cycle control were exposed to compounds and growth inhibition was measured relative to vehicle treated controls. The strain used in this assay is mgt1

As to `N/C(=N/N=C/c1cc(Br)cc(Br)c1O)NO`, the growth inhibition is -36% (at 1.2 µM); -27% (at 3.7 µM); 66% (at 11.0 µM); 95% (active) (at 33.0 µM); 98% (active) (at 100.0 µM).

On to `Oc1[nH]c2ccccc2c1N=NC(=S)N1CCCCC1`, for which the growth inhibition runs as follows: (at 1.2 µM) 0%; (at 3.7 µM) 1%; (at 11.0 µM) 23%; (at 33.0 µM) 97% (active); (at 100.0 µM) 99% (active).

As for `S=c1sc2c(s1)SCCS2`, the growth inhibition is, setting by setting: (at 1.2 µM) -2%; (at 3.7 µM) -1%; (at 11.0 µM) 18%; (at 33.0 µM) -14%; (at 100.0 µM) 5%.

For the compound `O=c1ccc2ccccc2c2ccccc12`, the growth inhibition (at 1.2 µM) is 3%; the growth inhibition (at 3.7 µM) is 21%; the growth inhibition (at 11.0 µM) is 79% (active); the growth inhibition (at 33.0 µM) was 99% (active); the growth inhibition (at 100.0 µM) was 99% (active).

On to `COc1cc([C@@H]2c3cc4c(cc3[C@H](OC3OC5COC(C(C)C)OC5C(O)C3O)C3COC(=O)[C@@H]32)OCO4)cc(OC)c1O` (stereo not given in full), for which the growth inhibition by setting is: (at 1.2 µM) -31%; (at 3.7 µM) -8%; (at 11.0 µM) -32%; (at 33.0 µM) -29%; (at 100.0 µM) 22%.

For the compound `Nc1ccc(F)cc1S`, the growth inhibition by setting is: (at 1.2 µM) -15%; (at 3.7 µM) -20%; (at 11.0 µM) 12%; (at 33.0 µM) 92% (active); (at 100.0 µM) 98% (active).

Take `O=C1NC(SSC2=NNC3(C(=O)N2)c2ccccc2-c2ccccc23)=NNC12c1ccccc1-c1ccccc12`: the growth inhibition runs as follows: (at 1.2 µM) 1%; (at 3.7 µM) 0%; (at 11.0 µM) 0%; (at 33.0 µM) -10%; (at 100.0 µM) 7%.

In the case of `N=C1N=Nc2nc(C3(c4nc5n(c4O)C(=N)N=N5)Cc4ccccc4C3=O)c(O)n21` (stereo not given), the growth inhibition is 5% (at 1.2 µM); 7% (at 3.7 µM); 22% (at 11.0 µM); 90% (active) (at 33.0 µM); 99% (active) (at 100.0 µM).
